Most compounds without a hit are left out; they make up all but 3.2% or so of the library.
PG9 binder: binds the HIV-1 gp120 antibody PG9. TR-FRET gp120-PG9 antibody binding. inhibition, % at 6.7 µM. 360,000 tested, 0.43% active; in the data active = inhibition above about 8.5%
bovine MsrA act: activators of bovine methionine sulfoxide reductase A. activation, % at 10.6 µM. purified bovine MsrA, absorbance read-out. 360,000 tested, 0.3% active. AID 602163; in the data active = activation above about 7.5%;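 also: 0% = vehicle and 100% = reference activator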
MsrA inhibitor: bovine MsrA inhibition; purified bovine MsrA, absorbance read-out; inhibition, % at 15.5 µM; 360,000 tested, 0.75% active; AID 651718; in the data active = inhibition above about 4.5%;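 also: 0% = vehicle wells with enzyme and 100% = reference inhibitor wells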
rCAG binder: binds r(CAG) RNA repeats. r(CAG) RNA repeat, TO-PRO-1 dye displacement fluorescence. inhibition, % at 3 µM. 370,000 tested, 1.3% active. AID 651821;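 active = inhibition above the plate cutoff, the mean of all test compounds on that plate plus 3 SD, cut at about 35% in these data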;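 also: 0% = DMSO alone and 100% = 100 µM mitoxantrone as full dye displacement; higher means more dye released from RNA so lower well fluorescence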
sPLA2-III inh: Blocks human group III sPLA2 activity. Q9NZ20. 370,000 tested, 0.56% active. AID 743126. inhibition, % at 12.2 µM. QFRET BODIPY PC-A2 liposome hydrolysis, fluorescence;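 active = inhibition above mean plus 3 SD of compounds lying within the high and low control bounds, cut at about 19% in these data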;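 also: 0% = median of test compound wells and 100% = no enzyme DMSO wells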
Target sequence (Q9NZ20 whole entry, looked up): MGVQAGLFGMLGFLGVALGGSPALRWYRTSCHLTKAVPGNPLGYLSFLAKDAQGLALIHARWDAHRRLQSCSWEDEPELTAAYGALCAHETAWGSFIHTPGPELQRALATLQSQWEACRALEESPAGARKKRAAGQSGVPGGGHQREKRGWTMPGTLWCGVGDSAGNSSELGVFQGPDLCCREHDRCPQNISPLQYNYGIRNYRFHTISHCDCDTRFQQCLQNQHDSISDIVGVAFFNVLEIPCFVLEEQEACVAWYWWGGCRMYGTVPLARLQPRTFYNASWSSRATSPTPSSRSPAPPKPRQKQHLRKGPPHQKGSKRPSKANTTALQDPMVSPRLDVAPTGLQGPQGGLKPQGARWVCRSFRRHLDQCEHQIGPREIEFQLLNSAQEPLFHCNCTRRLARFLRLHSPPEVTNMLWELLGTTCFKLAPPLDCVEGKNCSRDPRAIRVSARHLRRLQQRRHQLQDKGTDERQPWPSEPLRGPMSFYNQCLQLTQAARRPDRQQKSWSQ
MsrA activ conf: bovine methionine sulfoxide reductase A activation confirmed; AID 602270; 1,000 tested, 12% active; shares compounds with bovine MsrA act; activation, % at 10.6 µM; purified bovine MsrA, absorbance read-out; in the data active = activation above about 4%;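 also: enzyme coupled to thioredoxin and thioredoxin reductase with NADPH; 0% = vehicle wells and 100% = reference activator wells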
Active calls of the source: *; / = no result given.

SMILES	PG9 binder	bovine MsrA act	MsrA inhibitor	rCAG binder	sPLA2-III inh	MsrA activ conf
COc1ccc(C(=O)N/N=C/c2c[nH]c3ccccc23)cc1	-4	-3	4	2	9	/
Cc1cc(=O)[nH]c(SCC(=O)N2CCc3ccccc3C2)n1	1	9.5*	-2	-2	6	1
CCN(CC)c1ccc2nc3ccccc3[n+](CC)c2c1	/	34*	/	/	/	19*
COc1ccc(-c2noc(CSc3nnc(-c4ccncc4)n3-c3ccc(F)cc3)n2)cc1OC	-1	18*	2	-3	3	0
CCN(CC)C(=O)CC[C@H]1CC[C@]2(CCCN(Cc3ccc(Br)cc3)C2)O1	/	/	/	0	16	/
CCOC(=O)c1cccc(-c2ccc(C=O)o2)c1	-1	-12	4	4	8	/
O=C(CSc1nnc(SCc2cccc3ccccc23)s1)Nc1ccccc1-c1ccccc1	/	/	/	6	-6	/
CSc1nnc2c3c4c(sc3c(=O)n(-c3ccccc3)n12)CC(C)(C)OC4	1	24*	1	-5	7	-3
Cc1ccc2cc(C#N)c(N3CCCN(S(=O)(=O)c4ccccc4)CC3)nc2c1	2	8.7*	0	5	-20	-3
COc1ccc2nc(NC(=O)CSc3nc(C)cc(=O)[nH]3)sc2c1	0	-11	0	12	2	/
O=c1[nH]c(=S)[nH]cc1Oc1ccc(Cl)cc1Cl	8	8.8*	0	6	5	4.7*
NS(=O)(=O)c1ccc(-c2ccc(/C=C3\NC(=S)NC3=O)o2)cc1	-6	-3	2	21	-2	/
CC(=O)N(C)c1ccc(N2CCOCC2)c2c1C(=O)c1ccccc1C2=O	-8	-11	0	-4	-3	/
Cc1ccc(F)c(S(=O)(=O)NC(=O)C2(C)CCN2C(=O)CCc2ccccc2)c1 (centres undefined)	-2	-3	0	6	-5	/
COC(=O)[C@]12C[C@H](CC(=O)N3CCCCC3)C(=O)N(CCc3ccc(OC)c(OC)c3)C1=C[C@H](COCc1ccccc1)O[C@@H]2C	/	/	/	2	5	/
O=C(Nc1sc2c(c1C(=O)O)CCCC2)c1ccc(F)cc1	0	-2	2	25	-8	/
O=C(NCCO)c1cccc(Nc2nc(-c3ccccc3)c3cc(Cl)ccc3n2)c1	-1	17*	0	9	-9	-1
O=C(Nc1cccnc1Cl)c1cccs1	0	17*	-1	-1	2	-1
O=C(CSc1nnc(-c2ccccc2)n1-c1ccccc1)NN=C/C=C\c1ccccc1[N+](=O)[O-]	/	/	/	5	0	/
c1ccc(-c2nc(N3CCOCC3)sc2-c2ccccc2)cc1	0	-1	0	-5	10	/
C#CCOCCOCCOCCNc1nc(N2CCN(C(=O)[C@H]([C@@H](C)CC)n3cc(CCCN=C(N)N)nn3)CC2)nc(N2CCN(C(=O)[C@H]([C@@H](C)CC)n3cc(CCC(=O)O)nn3)CC2)n1	-1	7.9*	0	-9	-4	-1
C[C@@H]1COc2cc(Br)ccc2S(=O)(=O)N1Cc1cn(Cc2ccc(Cl)cc2)nn1	/	/	/	4	1	/
CCOC(=O)C1=C(C)NC(C)=C(C(=O)OCC)C1C(=O)OCC(=O)NCc1ccccc1	-2	-1	0	2	-8	/
CC[C@H]1C(=O)[C@@H](Cc2ccccc2)[C@@H]2CCN3C(=O)CCC[C@H]1[C@H]23	1	17*	1	-6	6	-1
CCOC(=O)N1CCN(C(=O)C[C@H]2C[C@@]3(C(=O)OC)C(=C[C@H](C(C)C)O[C@@H]3C3CC3)N(Cc3cccc4ccccc34)C2=O)CC1	/	/	/	5	-1	/
SMILES	PG9 binder	bovine MsrA act	MsrA inhibitor	rCAG binder	sPLA2-III inh	MsrA activ conf
CCCCc1ccc2nc(NC(=O)c3cccs3)sc2c1	/	/	/	/	-29	/
CCOC(=O)Cn1cc(-c2ccccc2)nn1	0	8.3*	0	1	10	-1
CC(=O)Nc1ccc(OCC(=O)NCCc2ccccc2)cc1	-1	7.8*	1	-4	5	0
Cc1c(Cl)cccc1Nc1n[nH]c(=S)s1	2	9.6*	1	4	16	0
CCCc1c(-c2cccc(Br)c2)ncn1Cc1ccccc1OC	0	-7	1	-1	0	/
COCCN1C[C@@H](CO)O[C@@H](n2cnc3c(N4CCOCC4)ncnc32)C1	-2	-2	0	-1	1	/
Cc1ccc2c(c1)-c1c(cnn1CC(=O)NCCc1ccccc1F)CO2	/	/	/	1	0	/
CC(C)c1ccc(/C=N/NC(=O)c2ccccc2Cl)cc1	-1	13*	1	-7	3	-4
COc1ccc(-c2nnn(Cc3ccccc3F)n2)cc1	1	16*	0	-2	-8	0
CSc1cccc(N2C(=O)C3CCCN3C2=S)c1 (centres undefined)	0	8.1*	-1	0	-49	1
O=C1CCN(Cl)C(=O)N1Cl	1	-3	1	0	17	/
COc1ccc(N(CC(=O)NCc2cccnc2)S(=O)(=O)c2ccccc2)c(OC)c1	-2	13*	0	1	-3	-1
CC1Cc2cc(/C=C3/SC(=S)N(C)C3=O)ccc2O1 (centres undefined)	0	-1	1	1	7	/
CCN1CCN(C2=C(NS(=O)(=O)c3ccc(NC(C)=O)cc3)C(=O)c3ccccc3C2=O)CC1	-16	8.9*	2	-5	7	1
COC(=O)c1ccc(COc2ccccc2/C=N/Nc2cccc(C(=O)O)c2)cc1	-3	-2	1	16	0	/
Cc1onc(C(=O)N2C(C)CCCC2C)c1[N+](=O)[O-] (centres undefined)	0	8.8*	1	0	4	-1
O=[N+]([O-])c1cc(-c2ccc(/C=N/n3cnnc3)o2)ccc1Cl	-1	-2	0	3	7	/
O=c1c2ccccc2sn1-c1ccc(F)cc1	1	12*	1	2	1	8.3*
Cc1ccsc1/C=N/n1c(-c2ccco2)n[nH]c1=S	2	11*	2	11	7	-1
C[C@@H]1CN([C@@H](C)CO)C(=O)CCCn2nncc2CO[C@@H]1CN(C)C(=O)c1ccccc1	0	-2	-1	0	5	/
COc1ccc(NC(=O)N(C)C[C@H]2OCCCC[C@@H](C)Oc3ccc(NC(=O)c4ccccc4)cc3C(=O)N([C@H](C)CO)C[C@@H]2C)cc1	0	11*	0	13	3	-2
CC(C)(C)c1ccc(-c2nnc(SCC(=O)c3ccc4ccccc4c3)n2-c2ccc(Cl)cc2)cc1	/	/	/	8	7	/
COc1cccc(NC(=O)Nc2c(-c3ccc(C(F)(F)F)cc3)nc3ncccn23)c1	/	/	/	7	-17	/
CCOc1cc(C(c2c(C)[nH][nH]c2=O)c2c(C)[nH][nH]c2=O)ccc1OC(=O)c1cccc([N+](=O)[O-])c1	-3	5	2	30	-40	/
Cc1cc(Cl)ccc1OCc1n[nH]c(=S)n1C1CCCCC1	2	8.6*	0	10	-22	0
COc1ccccc1NC(=O)c1ccccc1Nc1ccccc1	-3	10*	0	-2	-2	-1
CCc1ccccc1NC(=O)c1ccc(CN2CCC(Cc3ccccc3)CC2)cc1	0	1	0	-1	2	/
O=C(CCSc1ccccn1)c1ccccc1	-3	7.8*	2	0	4	-1
